According to article PMC8384837, “Expanding the binding specificity for RNA recognition by a PUF domain”:

What was measured:
Assay in all cases: yeast three-hybrid, YBZ-1, SC-Leu-His + 0.5 mM 3-AT, 4 days
Conditions in all cases: tags: N-Gal4 AD-HA kept; label: inside an RPR1-promoter hybrid RNA with tandem MS2 sites; ssRNA
PUM1 PUF domain R3-GFL = PUM1 PUF domain R3-GFL (Homo sapiens, UniProt Q14671 828-1176, C935G;R936F;Q939L)
In short: (§1)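 The interaction score is the log change in how often each variant appears, from input to selection. Frequencies came from PCR-amplified, Illumina-sequenced repeat regions of Pumilio-1 PUF domain libraries grown in strain YBZ-1 (LexA–MS2 coat fusion, HIS3 reporter) alongside matching RNA elements. Input plates were SC-Leu and selection plates were SC-Leu-His + 0.5 mM 3-AT, each for four days, and the log2 calculation used a pseudocount of 1 where a variant was absent.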

PUM1 PUF domain R5-RMC = PUM1 PUF domain R5-RMC (Homo sapiens, UniProt Q14671 828-1176, C1007R;R1008M;Q1011C)
In short: as §1

PUM1 PUF domain R5-PRD = PUM1 PUF domain R5-PRD (Homo sapiens, UniProt Q14671 828-1176, C1007P;Q1011D)
In short: as §1

PUM1 PUF domain R5-TAR = PUM1 PUF domain R5-TAR (Homo sapiens, UniProt Q14671 828-1176, C1007T;R1008A;Q1011R)
In short: as §1

PUM1 PUF domain R6-DWE = biological target: T1, PUM1 PUF domain R6-DWE (Homo sapiens, UniProt Q14671 828-1176, N1043D;Y1044W;Q1047E)
T1 sequence: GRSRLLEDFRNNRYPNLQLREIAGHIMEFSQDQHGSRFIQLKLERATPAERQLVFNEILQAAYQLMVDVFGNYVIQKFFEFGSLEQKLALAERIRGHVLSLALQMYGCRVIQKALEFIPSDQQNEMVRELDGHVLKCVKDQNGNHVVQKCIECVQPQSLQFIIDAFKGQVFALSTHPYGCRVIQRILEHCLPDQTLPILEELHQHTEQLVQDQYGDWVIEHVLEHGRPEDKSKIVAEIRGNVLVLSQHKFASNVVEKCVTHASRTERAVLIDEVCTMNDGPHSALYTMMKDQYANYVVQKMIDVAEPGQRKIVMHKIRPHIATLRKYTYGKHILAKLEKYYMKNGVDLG
In short: as §1

PUM1 PUF domain R4-WGT = PUM1 PUF domain R4-WGT (Homo sapiens, UniProt Q14671 828-1176, N971W;H972G;Q975T)
In short: as §1

PUM1 PUF domain R3-VYD = PUM1 PUF domain R3-VYD (Homo sapiens, UniProt Q14671 828-1176, C935V;R936Y;Q939D)
In short: as §1

PUM1 PUF domain R5-AFY = PUM1 PUF domain R5-AFY (Homo sapiens, UniProt Q14671 828-1176, C1007A;R1008F;Q1011Y)
In short: as §1

PUM1 PUF domain R5-QVI = PUM1 PUF domain R5-QVI (Homo sapiens, UniProt Q14671 828-1176, C1007Q;R1008V;Q1011I)
In short: as §1

PUM1 PUF domain R2-AWY = PUM1 PUF domain R2-AWY (Homo sapiens, UniProt Q14671 828-1176, N899A;Y900W;Q903Y)
In short: as §1

“GGCUAGAACUAGUGGAUCCCCCGGCGCCCGGCGGCUCGAGCCCGGGUAAGUGUAAUUAGUCUGCAUGCCGCCGGGCGCCAUGCCUGCAGGUCGACUCUAGAAAACAUG” was tested, and the binding signal (PUM1 PUF domain R3-GFL) was 2.59 log2 enrichment (interaction score).
With “GGCUAGAACUAGUGGAUCCCCCGGCGCCCGGCGGCUCGAGCCCGGGUAAGUGUCAAUAGUCUGCAUGCCGCCGGGCGCCAUGCCUGCAGGUCGACUCUAGAAAACAUG” the binding signal (PUM1 PUF domain R5-RMC) was 3.26 log2 enrichment (interaction score), the binding signal (PUM1 PUF domain R5-PRD) was 2.8 log2 enrichment (interaction score) and the binding signal (PUM1 PUF domain R5-TAR) was 5.36 log2 enrichment (interaction score).
“GGCUAGAACUAGUGGAUCCCCCGGCGCCCGGCGGCUCGAGCCCGGGUAAGUGAAAAUAGUCUGCAUGCCGCCGGGCGCCAUGCCUGCAGGUCGACUCUAGAAAACAUG” was tested, and the binding signal (PUM1 PUF domain R6-DWE) was 2.98 log2 enrichment (interaction score).
With “GGCUAGAACUAGUGGAUCCCCCGGCGCCCGGCGGCUCGAGCCCGGGUAAGUGUAUAUAGUCUGCAUGCCGCCGGGCGCCAUGCCUGCAGGUCGACUCUAGAAAACAUG” the binding signal (PUM1 PUF domain R4-WGT) was 4.02 log2 enrichment (interaction score).
In the case of “GGCUAGAACUAGUGGAUCCCCCGGCGCCCGGCGGCUCGAGCCCGGGUAAGUGUUAAUAGUCUGCAUGCCGCCGGGCGCCAUGCCUGCAGGUCGACUCUAGAAAACAUG”, the binding signal (PUM1 PUF domain R5-RMC) is reported as 3.38 log2 enrichment (interaction score), the binding signal (PUM1 PUF domain R5-PRD) is reported as 3.07 log2 enrichment (interaction score) and the binding signal (PUM1 PUF domain R5-TAR) is reported as 1.21 log2 enrichment (interaction score).
In the case of “GGCUAGAACUAGUGGAUCCCCCGGCGCCCGGCGGCUCGAGCCCGGGUAAGUGUACAUAGUCUGCAUGCCGCCGGGCGCCAUGCCUGCAGGUCGACUCUAGAAAACAUG”, the binding signal (PUM1 PUF domain R4-WGT) is reported as 2.69 log2 enrichment (interaction score).
With “GGCUAGAACUAGUGGAUCCCCCGGCGCCCGGCGGCUCGAGCCCGGGUAAGUGUAAAUAGUCUGCAUGCCGCCGGGCGCCAUGCCUGCAGGUCGACUCUAGAAAACAUG” the binding signal (PUM1 PUF domain R3-VYD) was 6.46 log2 enrichment (interaction score), the binding signal (PUM1 PUF domain R3-GFL) was 4.38 log2 enrichment (interaction score) and the binding signal (PUM1 PUF domain R4-WGT) was 3.43 log2 enrichment (interaction score). For the same sequence, the binding signal (PUM1 PUF domain R5-PRD) was 3.41 log2 enrichment (interaction score) and the binding signal (PUM1 PUF domain R5-AFY) was 2.38 log2 enrichment (interaction score).
For “GGCUAGAACUAGUGGAUCCCCCGGCGCCCGGCGGCUCGAGCCCGGGUAAGUGUGAAUAGUCUGCAUGCCGCCGGGCGCCAUGCCUGCAGGUCGACUCUAGAAAACAUG”, the binding signal (PUM1 PUF domain R5-QVI) was 4.41 log2 enrichment (interaction score).
With “GGCUAGAACUAGUGGAUCCCCCGGCGCCCGGCGGCUCGAGCCCGGGUAAGUGUAAAAAGUCUGCAUGCCGCCGGGCGCCAUGCCUGCAGGUCGACUCUAGAAAACAUG” the binding signal (PUM1 PUF domain R2-AWY) was 3.08 log2 enrichment (interaction score).
